Several values for one entry are separate records, joined by “and”; a condition that tells them apart may be missing. Equal values may be shown once. In all, about 290,000 compounds went through this assay and about 3,500 (1.2%) were called active.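 The calls were made as follows: active = inhibition above the campaign mean inhibition over all tested compounds plus 3 SD (cut at about 28% in these data); inactive = the rest.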 Only a selection was taken, and actives are over-represented in it overall.
system: M18 aspartyl aminopeptidase (Plasmodium falciparum 3D7); assay: PfM18AAP inhibitors, malaria aminopeptidase, primary screen, biochemical, QFRET, recombinant enzyme (AID 1822); details: H-Glu-NHMec fluorogenic cleavage, at 7.35 µM, active compounds read high;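 also: 0% = plate median of test compound wells and 100% = 2 mM ZnCl2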

| SMILES | inhibition |
| --- | --- |
| CCOc1cc(NC(=O)c2cnccn2)c(OCC)cc1NC(=O)c1ccc(C)cc1 | 5.95% (inactive) |
| Cc1ccc(S(=O)(=O)N/N=C\c2cc3c(cc2[N+](=O)[O-])OCO3)cc1 | 51.5% (active) |
| CCCc1nc2ccccc2c(=O)n1/N=C/c1ccc(O)c(O)c1 | 53.2% (active) |
| CC(C)OC(=O)c1c(NC(=O)c2ccco2)sc2c1CCCC2 | -7.19% (inactive) |
| O=C(N/N=C/c1ccco1)c1ccc(C(=O)N/N=C/c2ccco2)o1 | 6.04% (inactive) |
| Cc1nc2nc(COc3ccccc3)[nH]n2c(=O)c1Cc1ccccc1 | 5.29% (inactive) |
| S=C(c1ccc(-c2ccccc2)o1)N1CCCCC1 | 30.8% (active) |
| Cc1ccc(S(=O)(=O)NNC(=O)/C=C/c2cccc(F)c2)cc1 | 12.8% (inactive) |
| CC(=O)c1c(C)n(-c2ccc(C)cc2)c2ccc(O)cc12 | -3.09% (inactive) |
| C=CCc1c(C)nc2cc(-c3ccccc3)[nH]n2c1=O | -0.1% (inactive) |
| Cc1cc(C)cc(Oc2c(C(F)(F)F)oc3cc(OCC(=O)O)ccc3c2=O)c1 | 0.89% (inactive) |
| [2H]C(CCOS(N)(=O)=O)c1ccccc1 (stereo not given) | -1.1% (inactive) |
| CC1(C(=O)N/N=C/c2cc3c(cc2Br)OCO3)CC1(Br)Br (stereo not given) | 7.28% (inactive) |
| COc1ccccc1-c1nnc(SCC(=O)Nc2ccccc2)o1 | 17.1% (inactive) |
| Cc1nnc(N/N=C/c2cccs2)[nH]c1=O | 0.78% (inactive) |
| O=c1c2cc(-c3ccccc3)sc2nc2n1N=C(c1cccs1)CS2 | 6.06% (inactive) |
| COc1cc(C)c(C)cc1S(=O)(=O)N1CCCc2ccccc21 | -5.85% (inactive) |
| COc1cc(NC(=O)C2=CC(c3ccco3)=NS(=O)(=O)N2C)cc(OC)c1OC | 3.32% (inactive) |
| Nc1nnn(CC(=O)N/N=C/c2ccc(O)cc2)n1 | 7.09% (inactive) |
| O=c1[nH]n2c(=O)c3c([nH]c2c1N=Nc1ccccc1)CCC3 | 31.3% (active) |
| CC(=O)C(C)n1cnc2scc(-c3ccc(C)cc3)c2c1=O (stereo not given) | 0.85% (inactive) |
| CCc1c(C)sc(NC(=O)c2cccs2)c1C(N)=O | -38.8% (inactive) |
| CC(C)(C)C(=O)NNC(=O)c1ccc(Oc2cc(Cl)cc(Cl)c2)o1 | 7.33% (inactive) |
| Cc1cccc(OCC(=O)NC2CC(C)(C)NC(C)(C)C2)c1 | 7.98% (inactive) |

| SMILES | inhibition |
| --- | --- |
| COc1ccccc1NC(=O)c1ccc2nc(N3C(=O)CCC3=O)sc2c1 | -4.36% (inactive) |
| O=c1[nH]c(=S)[nH]c2[nH]c(=S)[nH]c12 | 43.7% (active) |
| O=C(CSc1nc(Nc2ccccc2)nc(N2CCOCC2)n1)Nc1cc(Cl)ccc1O | 3.26% (inactive) |
| O=C1C=CC(=O)N1c1ccc(N2CCCCC2)cc1 | 35.3% (active) |
| CCN(CC)c1ccc(/C=N/Nc2nc(C)cc(C)n2)c(O)c1 | 50.9% (active) |
| O=C(O)c1cccc2c1C(=O)N(C1CCCC1)C2 | -3.09% (inactive) |
| COc1ccc(CCNC(=O)CCNS(=O)(=O)c2cc(Br)cnc2N)cc1OC | -9.76% (inactive) |
| N#Cc1ccsc1NC(=O)CN1CCN(S(=O)(=O)c2cc(Cl)ccc2Cl)CC1 | -4.98% (inactive) |
| O=C(O)CC(CC(=O)N1CCOCC1)c1ccccc1 (stereo not given) | -1.93% (inactive) |
| O=C(Nc1nsc(-c2ccccc2)n1)c1ccncc1 | -9.47% (inactive) |
| CC(C)(C)OC(=O)NNc1c2ccccc2nc2ccccc12 | 29.7% (active) |
| CCOC(=O)/C(C#N)=C/c1ccc(N2CCCCC2)cc1 | 0.72% (inactive) |
| COc1ccccc1CCNC(=O)C1CCN(C(=O)/C=C/c2ccccc2)CC1 | -9.1% (inactive) |
| CN(C)[C@@H]1C(=O)C(C(N)=O)=C(O)[C@@]2(O)C(=O)C3=C(O)c4c(O)ccc(Cl)c4[C@@H](O)[C@H]3C[C@@H]12 | 37% (active) |
| Cc1cc(C)n2nc(CNS(=O)(=O)c3c(F)c(F)c(F)c(F)c3F)nc2n1 | 2.95% (inactive) |
| Cc1cc(OC(=O)c2ccccc2Cl)ccc1N1C(=O)CCC1=O | 3.74% (inactive) |
| CCN(CC)c1ccc2cc(C(N)=O)/c(=N\NC(=O)c3ccncc3)oc2c1 | 17.2% (inactive) |
| O=C(c1ccccc1F)N1CCN(S(=O)(=O)c2ccc(Br)cc2)CC1 | 1.79% (inactive) |
| CCOc1ccc(OCC)c(NC(=O)CCS(=O)(=O)c2ccc(C)cc2)c1 | -4.08% (inactive) |
| O=C(CSc1ncn[nH]1)Nc1nsc(-c2ccccc2)n1 | 34.3% (active) |
| CCOc1ccccc1NC(=O)CCc1nnc2ccc(NCc3ccco3)nn12 | 21.1% (inactive) |
| Oc1cccc(/C=N/Nc2ccc(Cl)nn2)c1O | 60.9% (active) |
| COC(=O)c1ccc(CN2C(=O)NC(c3ccccc3)(c3ccccc3)C2=O)o1 | 0.97% (inactive) |
| CC(=O)Oc1ccc(-c2cccc(C(=O)N3CCCCC3)c2)cc1 | 0.56% (inactive) |

| SMILES | inhibition |
| --- | --- |
| Cc1cccc(C(=O)Nc2ccc(C(=O)N/N=C/c3cccc(C)n3)cc2)c1 | -3.2% (inactive) |
| COc1ccc(NC(=O)c2sc3nc(C)nc(N4CCN(c5ccccn5)CC4)c3c2C)c(OC)c1 | -4.65% (inactive) |
| CC(=O)c1cnc(Nc2nc(C)c3cc(C)ccc3n2)nc1C | 1.6% (inactive) |
| COc1cc(NC(=S)N2CCCC(C)C2)c(OC)cc1Cl (stereo not given) | 33.9% (active) |
| C=CCN(C(=O)Nc1ccc2oc(C)nc2c1)c1ccccc1 | 13% (inactive) |
| CN(C)S(=O)(=O)c1ccc(N2CCCC2)c(C(=O)Nc2cccc(F)c2)c1 | -1.31% (inactive) |
| Cc1cc(NC(=O)CCC(=O)N(CC(=O)NC2CCCC2)c2ccc(F)cc2)no1 | 1.92% (inactive) |
| CC(=O)c1ccc(N2CCN(C(=O)C3CCN(S(=O)(=O)c4ccc5c(c4)CC(C)N5C(=O)C4CC4)CC3)CC2)cc1 (stereo not given) | -0.32% (inactive) |
| COc1cc(/C=N/Nc2ccc(C)cc2)cc(Br)c1O | 18.2% (inactive) |
| O=C(Cc1ccccc1)Nc1c(C(=O)N2CCCCCC2)cnn1-c1ccccc1 | 5.1% (inactive) |
| Cc1ccc(-n2c(C)nnc2SCC(=O)NC2CC2)cc1 | 6.7% (inactive) |
| C/C(CC1CC(C)(C)OC1=O)=N/Nc1nc(-c2ccccc2)cs1 (stereo not given) | 6.59% (inactive) |
| CCOC(=O)C1CCN(c2c(Nc3cc(C)cc(C)c3)c(=O)c2=O)CC1 | -6.21% (inactive) |
| Cc1nc2nc[nH]n2c(=O)c1C/C=C/c1ccccc1 | 41.7% (active) |
| NC(=O)c1c(Nc2nc3c(F)cccc3s2)sc2c1CCCC2 | 49.1% (active) |
| CC(C)CN(CC(C)C)CC(O)CN(c1ccccc1)S(=O)(=O)c1ccccc1[N+](=O)[O-] (stereo not given) | 2.89% (inactive) |
| CCCc1nc2ccccc2c(=O)n1NC(=O)c1c(O)c2ccccc2[nH]c1=O | -1.38% (inactive) |
| CC(=O)c1ccc(NC(=O)CCNS(=O)(=O)c2cc(Br)cnc2N)cc1 | -3.06% (inactive) |
| CC/C(C)=N/Nc1nc2sc3c(c2c(=O)[nH]1)CC(C)(C)OC3 | 48.8% (active) |
| Cc1c(CN2CC[C@@H](N3CCN(c4ccccn4)CC3)[C@H](O)C2)[nH]c2ccc(F)cc12 | 9.87% (inactive) |
| CCOC(=O)c1c(-c2ccccc2)oc2cc(Br)c(O)cc12 | -7.24% (inactive) |
| O=C(O)CCn1c(Cc2ccccc2)nc2ccccc21 | -1.96% (inactive) |
| Cc1ccc2nc(-c3cccc(Br)c3)cc(C(=O)Nn3cnnc3)c2c1 | 60.7% (active) |
| CC(=O)Nc1ccc(N2CCOCC2)c(C(=O)Nc2cccc(C)c2)c1 | 4.11% (inactive) |

| SMILES | inhibition |
| --- | --- |
| CCN(CC)CCCNC(=O)c1cc2c(=O)[nH]c3ccc(C)cc3c2s1 | 0.43% (inactive) |
| COc1ccc(C(C)C)cc1S(=O)(=O)Nc1ncn[nH]1 | 8.59% (inactive) |
| Cc1cc2oc(=O)cc(CN(C)Cc3ccc(OC(F)F)cc3)c2cc1Cl | -5.26% (inactive) |
| O=C(Nc1ccncc1)c1ccc([N+](=O)[O-])cc1Cl | 8.21% (inactive) |
| CCOC(=O)c1ccc(NC(=S)N2CCN(c3ccccn3)CC2)cc1 | 0.52% (inactive) |
| O=C(NC(=S)Nc1ccc(Cl)c(C(=O)O)c1)c1cncc(Br)c1 | 15.9% (inactive) |
| S=c1[nH]nc(COc2ccccc2)n1-c1ccccc1 | 19.1% (inactive) |
| COc1cc(COCC(O)CN2CCN(Cc3ccc4c(c3)OCO4)CC2)cc(OC)c1OC (stereo not given) | 1.06% (inactive) |
| COc1ccc(Cl)cc1NC(=O)CCS(=O)(=O)c1ccc(Br)cc1 | -8.04% (inactive) |
| O=C(CCN1C(=O)/C(=C/c2cccs2)SC1=S)NNC(=O)c1cccc(O)c1 | -2.41% (inactive) |
| O=C(Cn1c[n+](CC(=O)c2ccc([N+](=O)[O-])cc2)cn1)c1ccc([N+](=O)[O-])cc1 | 50.9% (active) and 63.7% (active) |
| CCOc1ccc(-n2c(O)c(/C=N/Nc3nc(C)cc(C)n3)c3ccccc3c2=O)cc1 | 26.7% (inactive) |
| CC(=O)c1cccc(NC(=O)C2COc3ccccc3O2)c1 (stereo not given) | -8.5% (inactive) |
| COc1cccc(-n2c(N)cc(=O)nc2SCC(=O)Nc2cc(C)on2)c1 | -2.14% (inactive) |
| Cc1ccc(C)n1NC(=O)c1ccc([N+](=O)[O-])cc1 | 3.79% (inactive) |
| O=C(NCCS(=O)(=O)N1CCN(c2ccccc2F)CC1)c1ccc(Br)o1 | 0.95% (inactive) |
| Oc1c(Br)cccc1/C=N/Nc1c(F)c(F)c(F)c(F)c1F | -1.11% (inactive) |
| COc1ccc(C(=O)NC2CC(C)(C)Cc3c2cnn3-c2ccccc2)c(OC)c1 (stereo not given) | 0.86% (inactive) |
| COc1ccc(N2CCN(C(=O)Cn3cnc4sc(C)c(S(=O)(=O)N5CCOCC5)c4c3=O)CC2)cc1 | 2.52% (inactive) |
| COc1cc(CN2CCN(Cc3ccc(C)cc3)CC2)c([N+](=O)[O-])cc1OC | 29.9% (active) |
| COc1ccccc1OCC(=O)Nc1c2c(nn1-c1ccc(F)cc1)CS(=O)(=O)C2 | -3.07% (inactive) |
| O=C(CN1CCN(c2ccc(F)cc2)CC1)Nc1ccccc1 | -7.36% (inactive) |
| CC1CCN(C(=O)c2ccc(CSc3ccc(Cl)cc3)cc2)CC1 | -3.98% (inactive) |
